SKKanGAS inh: SKKanGAS growth inhibition | S. pyogenes SKKanGAS, kanamycin growth, BacTiter-Glo, 6 h | inhibition, % at 7.5 µM | 300,000 compounds, 1.3% hits | AID 1662;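 active = mean replicate score, as percent of positive control median, at least 50; inconclusive = mean below 50 but one replicate at or above 50; inactive = mean and every replicate below 50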;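 also: strain carries kanamycin resistance gene driven by streptokinase promoter and grows in 40 µg/ml kanamycin; loss of luminescence reflects streptokinase promoter inhibition or plain growth inhibition; 0% = median of DMSO wells and 100% = positive control at its reference dose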
NALP1 yeast inh: NALP1 inhibition; S. cerevisiae NALP1/ASC/caspase-1 growth, X-gal OD620, 72 h; AID 2071; inhibition, % at 10 µM; 280,000 compounds, 0.61% hits; in the data active = inhibition mostly above about 24%, no sharp cut-off; inactive = mostly below about 32%
NALP3 yeast inh: inhibitors of NALP3 inflammasome in yeast; inhibition, % at 10 µM; 330,000 compounds, 0.39% hits; AID 2825; Yeast reconstituted NLRP3/ASC/caspase-1, beta-gal luminescence, 24 h;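 active = inhibition of 50% or more; inactive = inhibition below 50%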;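 also: plate controls were induced DMSO wells for no effect and uninduced yeast grown without galactose for full effect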
tim10-1 inh: growth inhibitors of tim10-1 mutant yeast; 330,000 compounds, 2.2% hits; S. cerevisiae tim10-1 ts strain growth, BacTiter-Glo, 24 h; inhibition, % at 20 µM;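 active = inhibition of at least 40%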;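 also: mutant grown at 25 °C; 0% = DMSO wells with yeast and 100% = wells holding no yeast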
TIM10 inh: growth inhibitors of TIM10 yeast strain | S. cerevisiae TIM10 strain growth, BacTiter-Glo luminescence, 24 h | AID 463195 | 330,000 compounds, 1.4% hits | inhibition, % at 10 µM;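 active = inhibition of 40% or more at the single tested concentration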;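 also: wild-type TIM10 isogenic control strain grown at permissive 25 °C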
tim23-1 inh: tim23-1 yeast growth inhibition | S. cerevisiae tim23-1 growth, BacTiter-Glo luminescence, 24 h | inhibition, % at 20 µM | 330,000 compounds, 1.3% hits;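 active = growth inhibition of the mutant yeast at or above 50%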;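 also: temperature-sensitive mutant grown at 25 °C; plate controls were DMSO-treated mutant yeast for no effect and medium wells lacking yeast for full effect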
TIM10 conf: TIM10 yeast growth inhibition, confirmed; shares compounds with TIM10 inh; S. cerevisiae tim10 strain growth, BacTiter-Glo luminescence, 24 h; inhibition, % at 10 µM; 4,600 compounds, 63% hits; AID 463215;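 active = inhibition of yeast growth at or above a set limit in either of two replicates at 10 µM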;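 also: this counterscreen used the strain with wild-type TIM10; 0% = yeast with DMSO and 100% = medium wells lacking yeast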
* = called active by the depositor; ? = inconclusive; nt = no result given. An excerpt weighted towards active compounds, which were near 4.9% of everything screened.

SMILES	SKKanGAS inh	NALP1 yeast inh	NALP3 yeast inh	tim10-1 inh	TIM10 inh	tim23-1 inh	TIM10 conf
OCC1CCCN(c2ncnc3scc(-c4ccccc4)c23)C1 (configuration not stated)	-5	-2	19	-2	-7	32	nt
CCOC(=O)C1=C(C)NC(=S)NC1c1ccc(-c2ccc(Cl)cc2)o1 (configuration not stated)	-3	10	7	29	44*	29	33*
OC(CNCc1ccco1)Cn1c2ccc(Br)cc2c2cc(Br)ccc21 (configuration not stated)	52*	1	6	8	46*	21	65*
C/C(=N\Nc1nc(N2CCCCC2)nc(N2CCOCC2)n1)c1ccccc1O	17	5	28	23	11	37	nt
Cc1c(C(=O)Nc2nc3ccccc3[nH]2)oc2c(Cl)cccc12	67*	nt	29	4	44*	45	24
N#C/C(C(=O)N1CCCCC1)=C1/N=C(N)c2ccccc21	-4	27	11	2	4	14	nt
CC(C)(C)N(Cc1ccccc1)C(=O)CN1C(=O)c2ccccc2S1(=O)=O	nt	nt	25	20	12	38	nt
Cc1ccsc1/C=N/Nc1nc2ccccc2s1	-11	-9	12	13	40*	39	44*
NC(=O)C1=C[C@H](C2CCCCC2)C[C@H](OCc2ccc(CO)cc2)O1	2	-10	17	16	15	20	nt
O=C(COc1ccc(Cl)cc1Cl)N/N=C/CCc1ccccc1	1	-1	3	16	13	14	nt
CCOC(=O)C1=C(C)NC(=S)N(C(C)=O)C1c1ccc(Cl)cc1 (configuration not stated)	8	7	19	25	42*	47	42*
O=S(=O)(c1ccc2c(c1)CCC2)N1CCNCC1	nt	nt	26	-10	-4	3	nt
O=C([C@@H]1CC=C[C@@H]2CCN(C3CCCCC3)C(=O)[C@@H]21)N1CCN(c2ccccc2)CC1	2	nt	11	19	15	10	nt
COCCOC(=O)C1=C(C)NC(=O)NC1c1cccc2ccccc12 (configuration not stated)	11	2	-9	2	51*	3	-8
Nc1nc(NS(=O)(=O)c2ccc(Cl)cc2)nn1-c1ccccc1	-6	nt	-7	13	-7	6	nt
O=c1oc2ccc(Br)cc2cc1-c1nc2ccccc2o1	-3	-1	12	4	-3	7	nt
O=C(CCS(=O)(=O)c1ccccc1)N(CCCN1CCOCC1)c1nc2ccc(F)cc2s1	-4	nt	45	30	56*	35	65*
CC1=C(C(=O)O)N2C(=O)C(NC(=O)c3c(F)cccc3F)C2SC1 (configuration not stated)	nt	nt	17	6	-5	1	nt
CCCCN(C(=O)Cc1ccc(S(=O)(=O)N2CCOCC2)s1)c1c(N)n(CCCC)c(=O)[nH]c1=O	-1	nt	11	-5	6	-2	nt
COc1cc(OC)cc(C(=O)NC2CC3CCC(C2)N3C)c1 (configuration not stated)	nt	nt	7	1	-4	6	nt
COc1ccccc1-n1cnc2c(c1=O)c1nc3ccccc3nc1n2-c1ccc(C)cc1	7	20	-4	39	46*	34	21
CSc1nc2sc3c(c2c(=S)[nH]1)CC(C)(C)OC3	25	-12	12	37	43*	40	44*
O=C(Cc1ccc([N+](=O)[O-])cc1)Nc1cccc(C(=O)N2CCCCC2)c1	nt	nt	16	5	2	6	nt
CCCCN(C)C(=O)C1CCC(CNS(=O)(=O)c2ccc3c(c2)CC(C)N3C(=O)C2CC2)CC1 (configuration not stated)	-5	4	17	11	-4	3	nt
Nc1ccc(C23CC4CC(CC(C4)C2)C3)cc1	5	12	24	15	42*	34	23
SMILES	SKKanGAS inh	NALP1 yeast inh	NALP3 yeast inh	tim10-1 inh	TIM10 inh	tim23-1 inh	TIM10 conf
CC(C)NC(=S)NC(c1ccccc1)(c1ccccc1)c1ccccc1	81*	-10	-30	34	45*	44	49*
O=C(NC1CCCC1)C1CCN(C(=O)c2ccc(-c3ccccc3)cc2)CC1	2	1	19	34	-6	18	nt
COC(=O)CC1=NN(c2ccccc2)C(=O)/C1=C\c1ccc(OC)cc1	0	25	10	20	18	39	nt
CCOC(=O)C1=C(C)NC(=S)N(C(C)=O)C1c1ccc(OC)c(OC)c1 (configuration not stated)	8	-14	14	-3	10	19	nt
CN(C)CCCN(C(=O)COc1ccccc1)c1nc2ccc(Cl)cc2s1	-18	-7	11	23	20	23	nt
CCC(=O)Nc1ccc(C(=O)OCc2ccccc2Cl)cc1	7	-18	31	37	58*	33	48*
O=C(N/N=C/c1ccncc1)c1cc2ccccc2o1	-1	50	9	8	43*	48	36*
O=C(/C=C/c1ccc2ccccc2n1)c1cc(Br)ccc1O	20	18	13	34	52*	35	31*
CN(c1ccccc1)c1nc(N)c([N+](=O)[O-])c(N2CCCCCC2)n1	-7	-6	27	24	45*	41	17
COc1ccccc1/C=C/C1(C(=O)NC2CCCC2)CC(=O)N1c1ccc(F)cc1 (configuration not stated)	16	-5	3	38	41*	35	21
O=C(Nc1ccc(Cc2ccncc2)cc1)c1ccc(Br)o1	-10	40	27	6	44*	34	36*
O=[N+]([O-])c1ccc(CSc2ccc(S(=O)(=O)N3CCCCC3)cn2)cc1	nt	nt	19	15	16	18	nt
CC1CC(C)CN(C(=O)CN2C(=O)NC3(CCCCCCC3)C2=O)C1 (configuration not stated)	nt	nt	5	6	0	20	nt
Cc1ccc(NC(=S)NCCC(c2ccccc2)c2ccccc2)c(C)c1	66*	16	16	20	49*	20	33*
CCCC(=O)Nc1ccccc1Sc1ncnc2scc(-c3ccccc3)c12	-2	20	16	28	47*	47	51*
NNc1nc2c(-c3ccc(Cl)cc3)nnn2c2ccccc12	19	-9	-2	22	69*	21	70*
CCOC(=O)c1cc2cc3ccccc3cc2[nH]1	nt	-69	12	32	43*	45	12
CCN(CC)S(=O)(=O)c1ccc(N/N=C(\C)c2ccc(OC)cc2O)nc1	82*	nt	13	30	42*	45	40*
COC(=O)c1ccc(C(=O)N(Cc2ccccc2)c2ccccc2)cc1	4	4	22	15	46*	16	-7
CCc1nnc(NC(=O)COc2ccccc2[N+](=O)[O-])s1	3	6	13	7	40*	13	-3
c1ccc(-c2cnnc(-c3ccccn3)n2)cc1	-1	nt	14	-23	-35	-5	nt
O=C(O)/C=C/c1cccc(OCc2ccccc2)c1	6	1	18	4	9	12	nt
